Experimental findings from the supplement of paper PMC12350171 are described below.

Structures can show the parent of a compound that is named as a salt. Values without a mark were called inactive.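 Rule for the calls: active = AUC significantly below DMSO controls by Student t-fit with adjusted P under 0.01; inactive = not significantly reduced.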

This assay relates to Haemophilus parainfluenzae. Description: growth AUC normalised to DMSO control (fraction of control); higher = less growth inhibition, active = hit call of the paper. Conditions: 20 µM. The method in brief: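 Pathogens passaged twice anaerobically were inoculated at a starting OD578 of 0.01 into pre-reduced mGAM plates with drug at 20 μM and 1% DMSO, sealed with breathable membranes. Haemophilus parainfluenzae medium was supplemented with hemin and NAD. OD578 was read hourly for 24 h, with three biological replicates. Growth-curve AUC was computed by the trapezoidal rule up to the exponential-to-stationary transition and normalised to DMSO controls on the same plate.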
For `CCCC1O[C@@H]2C[C@H]3[C@@H]4CCC5=CC(=O)C=C[C@]5(C)[C@H]4[C@@H](O)C[C@]3(C)[C@]2(C(=O)CO)O1` (some centres not stated) [Budesonide], the “growth AUC normalised to DMSO control” value was 0.964.

`O=C(O)COCCN1CCN(C(c2ccccc2)c2ccc(Cl)cc2)CC1` (configuration not stated) [Cetirizine dihydrochloride]: the “growth AUC normalised to DMSO control” value is 0.943.

Consider `Cc1scc2c1N(C(=O)CN1CCN(C)CC1)c1ccccc1NC2=O` [Telenzepine dihydrochloride], for which the “growth AUC normalised to DMSO control” value is 1.

As to `O=C1CCc2ccc(OCCCCN3CCN(c4cccc(Cl)c4Cl)CC3)cc2N1` [Aripiprazole], the “growth AUC normalised to DMSO control” value is 0.994.

As for `OC(CCN1CCCCC1)(c1ccccc1)c1ccccc1` [Pridinol methanesulfonate salt], the “growth AUC normalised to DMSO control” value is 0.999.

For the compound `OCCN1CCN(CC/C=C2/c3ccccc3Sc3ccc(Cl)cc32)CC1` [Zuclopenthixol dihydrochloride], the “growth AUC normalised to DMSO control” value was 0.916.

For `N=C(N)N1CCc2ccccc2C1` [Debrisoquin sulfate], the “growth AUC normalised to DMSO control” value was 0.978.

As to `CN(Cc1cc(Br)cc(Br)c1N)C1CCCCC1` [Bromhexine hydrochloride], the “growth AUC normalised to DMSO control” value was 1.04.

For `CC(=O)O[C@]1(C(C)=O)CC[C@H]2[C@@H]3C=C(Cl)C4=CC(=O)CC[C@]4(C)[C@H]3CC[C@@]21C` [Chlormadinone acetate], the “growth AUC normalised to DMSO control” value is 1.01.

On to `O=C(O)c1cn(C2CC2)c2cc(N3CCNCC3)c(F)cc2c1=O` [Ciprofloxacin hydrochloride monohydrate], for which the “growth AUC normalised to DMSO control” value was 0.0495 (active).

As for `Clc1ccccc1CN1CCc2sccc2C1` [Ticlopidine hydrochloride], the “growth AUC normalised to DMSO control” value is 0.972.

For the compound `O=C(CCNNC(=O)c1ccncc1)NCc1ccccc1` [Nialamide], the “growth AUC normalised to DMSO control” value was 1.01.

`CN1C(=O)CC(c2ccccc2)C1=O` (configuration not stated) [Phensuximide]: the “growth AUC normalised to DMSO control” value is 1.01.

For `Cc1c(C)c2c(c(C)c1O)CCC(C)(COc1ccc(CC3SC(=O)NC3=O)cc1)O2` (configuration not stated) [Troglitazone], the “growth AUC normalised to DMSO control” value was 0.984.

For the compound `CC(=O)/N=c1/sc(S(N)(=O)=O)nn1C` [Methazolamide], the “growth AUC normalised to DMSO control” value is 1.

As for `CCc1cccc2c3c([nH]c12)C(CC)(CC(=O)O)OCC3` (configuration not stated) [Etodolac], the “growth AUC normalised to DMSO control” value is 1.02.

`N=C(N)NC(=O)Cc1c(Cl)cccc1Cl` [Guanfacine hydrochloride]: the “growth AUC normalised to DMSO control” value was 1.01.

In the case of `NS(=O)(=O)Cc1noc2ccccc12` [Zonisamide], the “growth AUC normalised to DMSO control” value was 0.981.

As to `CCCN(CCC)S(=O)(=O)c1ccc(C(=O)O)cc1` [Probenecid], the “growth AUC normalised to DMSO control” value is 1.02.

In the case of `Cc1cc(CC(=O)O)n(C)c1C(=O)c1ccc(Cl)cc1` [Zomepirac sodium salt], the “growth AUC normalised to DMSO control” value was 0.993.

In the case of `NS(=O)(=O)c1cc2c(cc1Cl)N=CNS2(=O)=O` [Chlorothiazide], the “growth AUC normalised to DMSO control” value is 1.01.

Consider `Cc1ncc([N+](=O)[O-])n1CC(O)CCl` (configuration not stated) [Ornidazole], for which the “growth AUC normalised to DMSO control” value was 1.

On to `CCC(=O)[C@@]1(C)[C@H](C)C[C@H]2[C@@H]3CCC4=CC(=O)C=C[C@]4(C)[C@H]3[C@@H](O)C[C@@]21C` [Rimexolone], for which the “growth AUC normalised to DMSO control” value was 0.998.

Turning to `Clc1ccc(Nc2nnc(Cc3ccncc3)c3ccccc23)cc1` [Vatalanib], the “growth AUC normalised to DMSO control” value was 1.04.

For the compound `CCN(CC)CCNC(=O)c1cc(S(C)(=O)=O)ccc1OC` [Tiapride hydrochloride], the “growth AUC normalised to DMSO control” value was 0.993.

Take `Cc1cc(-c2ccccc2)nnc1NCCN1CCOCC1` [Minaprine dihydrochloride]: the “growth AUC normalised to DMSO control” value is 0.991.

Consider `Cc1nccn1CC1CCc2c(c3ccccc3n2C)C1=O` (configuration not stated) [Ondansetron hydrochloride], for which the “growth AUC normalised to DMSO control” value is 1.07.

Turning to `C[C@]1(Cn2ccnn2)[C@H](C(=O)O)N2C(=O)C[C@H]2S1(=O)=O` [Tazobactam], the “growth AUC normalised to DMSO control” value is 1.02.

For the compound `CCOC(=O)Nc1ccc2c(c1)N(C(=O)CCN1CCOCC1)c1ccccc1S2` [Moricizine hydrochloride], the “growth AUC normalised to DMSO control” value was 0.998.

For `CS(=O)(=O)c1ccc(C2=C(c3ccccc3)C(=O)OC2)cc1` [Rofecoxib], the “growth AUC normalised to DMSO control” value was 0.964.

With `C[C@H](CCC(=O)O)[C@H]1CC[C@H]2[C@@H]3CC[C@@H]4C[C@H](O)CC[C@]4(C)[C@H]3CC[C@]12C` [Lithocholic acid], the “growth AUC normalised to DMSO control” value is 1.04.

`CCC(=O)OCC(=O)[C@@]1(OC(=O)CC)[C@@H](C)C[C@H]2[C@@H]3CCC4=CC(=O)C=C[C@]4(C)[C@@]3(Cl)[C@@H](O)C[C@@]21C` [Beclomethasone dipropionate]: the “growth AUC normalised to DMSO control” value was 0.969.
